Measured values from paper PMC10668032, “Altered binding affinity of SIX1-Q177R correlates with enhanced WNT5A and WNT pathway effector expression in Wilms tumor”.
Whole data set: some 33,000 sequences, median “e-score” near -0.05, cut for the highest 2% near 0.38. Only a selection was taken, and the highest values are over-represented in it overall.

Target: T1, SIX1-Q177R homeodomain (human, UniProt Q15475 108-198, Q177R)
T1 sequence: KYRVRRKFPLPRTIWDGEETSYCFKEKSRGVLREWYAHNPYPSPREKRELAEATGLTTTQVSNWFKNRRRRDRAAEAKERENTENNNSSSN
Experiment: universal protein binding microarray; Universal all-10-mer PBM (8x60K, AMADID 030236), 300 nM GST-tagged protein, Alexa Fluor 488 anti-GST; buffer, salt, pH and temperature not stated (as in Berger); high values mean tight binding
Details: protein: ivt; tags: N-terminal GST; dsDNA, one strand shown
Procedure, shortened: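 After in vitro transcription/translation, GST-tagged homeodomains were quantified against a recombinant GST standard curve by anti-GST western blot. They were then placed in duplicate at 300 nM final concentration on universal 'all 10-mer' protein binding microarrays of 8×60K format.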

Point of comparison: ACCGGACA, binding signal 0.245 ± 0.00259 E-score. Against it:
- CACACTTA — lower, 0.204 ± 0.00443 E-score
- CAACGACA — lower, 0.197 ± 0.0113 E-score
- CGGATCCC — within error, 0.235 ± 0.023 E-score
- CAGGGGTA — within error, 0.234 ± 0.0165 E-score
- ACCCAGGG — lower, 0.201 ± 0.0184 E-score
- CACACTAC — higher, 0.2973 ± 0.00215 E-score
- GACACTAC — higher, 0.434 ± 0.00877 E-score
- AACACTAC — higher, 0.381 ± 0.0184 E-score
- AACACTAG — higher, 0.357 ± 0.0233 E-score
- AACACTAT — higher, 0.295 ± 0.0435 E-score
- CACACTAG — within error, 0.25 ± 0.0068 E-score
- CACCCAGG — higher, 0.284 ± 0.0239 E-score
- GGTGCTAC — lower, 0.183 ± 0.00715 E-score
- ACACTATC — higher, 0.342 ± 0.0149 E-score
- CCACTACA — higher, 0.298 ± 0.0151 E-score
- ACACTACA — higher, 0.41 ± 0.0193 E-score
- ACACTACT — higher, 0.393 ± 0.0188 E-score
- ACACTAAT — higher, 0.333 ± 0.0159 E-score
- ACACTATA — higher, 0.322 ± 0.0287 E-score
- ACACTACC — higher, 0.421 ± 0.00623 E-score
- ACACTACG — higher, 0.388 ± 0.00491 E-score
- ACACTATG — higher, 0.328 ± 0.0294 E-score
- ACTCTACC — lower, 0.151 ± 0.0299 E-score
- ACACTAAG — higher, 0.337 ± 0.0137 E-score
- TCACTACA — lower, 0.225 ± 0.0148 E-score
- CCAGAACA — higher, 0.261 ± 0.00433 E-score
- GGGGCGTA — lower, 0.159 ± 0.0113 E-score
- CCGCGTCA — lower, 0.156 ± 0.0229 E-score
- AGTAGGTG — higher, 0.279 ± 0.025 E-score
- CCTCTTTA — lower, 0.171 ± 0.0307 E-score
- AGGGTATG — within error, 0.226 ± 0.0255 E-score
- CCCCGGCC — within error, 0.233 ± 0.0259 E-score
- AGGTACTC — lower, 0.166 ± 0.0232 E-score
- AGGTATCC — higher, 0.344 ± 0.00693 E-score
- CGGTATCC — higher, 0.325 ± 0.00938 E-score
- GGGTACCC — lower, 0.234 ± 0.00584 E-score
- GGGTACAC — higher, 0.443 ± 0.0111 E-score
- GGGTACAA — lower, 0.17 ± 0.0208 E-score
- CGGTATAC — lower, 0.165 ± 0.00282 E-score
- AGGTACAC — higher, 0.452 ± 0.00159 E-score
- CGGTACAC — higher, 0.4352 ± 0.00226 E-score
- CGCACTAC — lower, 0.152 ± 0.0379 E-score
- CACGCTCG — within error, 0.242 ± 0.0063 E-score
- ACTGCATA — lower, 0.2138 ± 0.00024 E-score
- ATTGGGTG — within error, 0.261 ± 0.0204 E-score
- CACTCATA — lower, 0.195 ± 0.0111 E-score
- CGCAATAC — higher, 0.276 ± 0.0226 E-score
- CACGCAAC — within error, 0.227 ± 0.0168 E-score
- CCCCCTAC — within error, 0.267 ± 0.031 E-score
- TCGCACCA — lower, 0.177 ± 0.0487 E-score
- CAAGTACA — within error, 0.207 ± 0.0357 E-score
- CCCTAACA — lower, 0.181 ± 0.028 E-score
- CACCAATG — lower, 0.222 ± 0.00267 E-score
- CTCCCCAA — higher, 0.28 ± 0.0223 E-score
- ACAACCCC — lower, 0.207 ± 0.03 E-score
- CGCGCTAC — lower, 0.15 ± 0.0294 E-score
- GGCCACAC — within error, 0.233 ± 0.0102 E-score
- AGCTACAC — higher, 0.435 ± 0.00848 E-score
- CGCTACAC — higher, 0.4023 ± 0.0021 E-score
- AGCCACAC — lower, 0.208 ± 0.0231 E-score
- CGCTCTAC — lower, 0.157 ± 0.026 E-score
- GGCTACAC — higher, 0.4245 ± 0.0031 E-score
- GGCTACGA — lower, 0.196 ± 0.00863 E-score
- CTTTTACA — within error, 0.17 ± 0.0837 E-score
- CACGTACG — lower, 0.167 ± 0.0161 E-score
- CTCCTACA — within error, 0.243 ± 0.0252 E-score
- ACCACGTC — lower, 0.182 ± 0.0198 E-score
- ACTATCGA — lower, 0.156 ± 0.0186 E-score
- CTGAACAC — higher, 0.4224 ± 0.00137 E-score
- ATGAACAC — higher, 0.4 ± 0.0197 E-score
- GTGAACAC — higher, 0.4118 ± 0.00099 E-score
- CTGAGCAC — within error, 0.254 ± 0.0174 E-score
- CTGAACCC — lower, 0.187 ± 0.0441 E-score
- ATGAACCC — lower, 0.198 ± 0.0247 E-score
- GTGAGCAC — lower, 0.159 ± 0.0143 E-score
- ATGCACAC — higher, 0.289 ± 0.00704 E-score
- TCAGAACA — lower, 0.228 ± 0.00667 E-score
- ACTCCCCA — lower, 0.163 ± 0.025 E-score
- GGAAGACA — lower, 0.155 ± 0.0119 E-score
- CACGTCGA — lower, 0.177 ± 0.0103 E-score
- CAGTCGGG — lower, 0.196 ± 0.029 E-score
- ATCCGACC — lower, 0.153 ± 0.0521 E-score
- CCCGATCC — lower, 0.2392 ± 0.00171 E-score
- AGATGGTG — higher, 0.2726 ± 0.000212 E-score
- CTACACAG — within error, 0.161 ± 0.084 E-score
